# From PubChem BioAssay
# Hits are enriched below; roughly 4% of the tested compounds scored in any of these assays.
# MITF TRPM1 inh: inhibitors of MITF-driven TRPM1 promoter in melanoma cells | SK-MEL-5 TRPM1 promoter luciferase, 24 h | inhibition, % at 12.5 µM | 0.83% of 330,000 active;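 active = mean inhibition across replicates of 60% or more, whatever share of single replicates reaches that level; inconclusive = some that reach 60%, reason not given; inactive = mean inhibition across replicates below 60%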
# MITF TRPM1 HTS: activators of MITF-driven TRPM1 promoter activity in SK-MEL-5 cells; activation, % at 12.5 µM; 0.75% of 300,000 active; SK-MEL-5 TRPM1-promoter luciferase, 24 h; % of positive control, neutral wells = 0;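 active = mean activation of at least 80% with every replicate also reaching 80%; inconclusive = mean reaches 80% but some replicate falls short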;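 note: 0% = neutral control wells and 100% = parthenolide positive control wells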
# PAX8 inh HTS: lowers PAX8-driven luciferase in RMG-I cells. RMG-I TPO-luciferase reporter, SteadyGlo, 24 h. inhibition, % at 12.6 µM. 1.2% of 360,000 active;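 active = mean replicate inhibition at least 60% with every replicate also reaching 60%; inconclusive = only one of the two criteria is met; inactive = mean below 60% and not all replicates reaching 60%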;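 note: luciferase light reporting Pax8 driven TPO promoter activity; plate controls were median of neutral control wells for no effect and mitoxantrone controls for full effect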
# EWS-Fli block: blocks EWS/Fli oncoprotein-driven transcription; A673 NR0B1-luciferase reporter, viability-normalised; AID 651661; 0.67% of 350,000 active; inhibition, % at 12.6 µM;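 active = mean inhibition of at least 50% after viability correction, with every replicate also passing that limit; inconclusive = mean reaches 50% but only one of two replicates passes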;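 note: firefly luciferase signal divided by Alamar Blue viability fluorescence both relative to DMSO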
# esBAF inh: blocks esBAF chromatin remodeling in mouse ES cells. 2% of 350,000 active. AID 602393. reporter increase, % at 12.5 µM. Bmi1-luciferase knock-in reporter, 24 h; 100% = twice the neutral-well signal; in the data active = activation above about 40%; inconclusive = no clear call, values can overlap the other calls;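 note: 0% = median of the plate's neutral control wells and 100% = double that signal; a rise in the Bmi1 reporter signal indicates esBAF inhibition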
# Wnt act: Wnt/beta-catenin pathway activation; 1.2% of 300,000 active; activation, % at 9.35 µM; Wnt/beta-catenin reporter cell assay, activator, plate reader; in the data active = activation above about 30%, passing the limit was not always enough; inconclusive = no clear call, values can overlap the other calls;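 note: 0% = neutral control wells and 100% = positive control wells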
# * marks the source's active call; other numbers are inactive results; ? = inconclusive; . = no result shown.
SMILES,MITF TRPM1 inh,MITF TRPM1 HTS,PAX8 inh HTS,EWS-Fli block,esBAF inh,Wnt act
CCOc1ccc(C2CC(c3c(O)n(C)c(=O)n(C)c3=O)=NN2)cc1 (configuration not stated),0.1,.,-8.8,-26.0,.,30.1*
COC(=O)C1=C(c2ccc(F)cc2OCc2ccccc2)C[C@@H]2CC[C@H]1N2C(=O)NCc1ccc(F)cc1,-1.9,3.9,6.6,7.8,-1.9,-2.7
O=C(OCc1ccccc1)N1CCC2CC1c1cc(N3Cc4ccccc4-n4nncc4C3)ccc12 (configuration not stated),.,.,-113.3,-49.4,76.7*,?
CC1=CC2OC3CC4OC(=O)C=CC=CC(C(C)O)OCC(O)C5(C)OC5C(=O)OCC2(CC1O)C4(C)C31CO1 (configuration not stated),90.3*,.,101.8*,44.9,.,-9.5
O=C(C1CC(c2ccc(Cl)c(Cl)c2)=NO1)N1CCC2(CC1)OCCO2 (configuration not stated),-113.9,116.8*,.,.,80.4*,.
COC(=O)[C@H]1[C@H](CO)[C@H]2Cn3c(ccc(-c4ccccc4)c3=O)[C@@H]1N2C(=O)c1ccccc1F,.,.,.,-0.4,-3.0,.
CC1=CC2OC3CC4OC(=O)C=CC=CC(=O)OCCC(C)C(O)C(=O)OCC2(CC1)C4(C)C31CO1 (configuration not stated),103.5*,.,102.2*,18.8,.,-26.1
O=C(Cc1cccnc1)N1CCCCN2[C@H](CO)[C@@H](c3ccc(/C=C/c4ccccc4)cc3)[C@H]2C1,.,.,-8.3,-11.5,.,.
CCOC(=O)C(O)(c1ccc(NC(=O)NC2CCCCC2)cc1)C(F)(F)F (configuration not stated),-49.2,47.4,.,.,45.6*,6.2
COc1cc2c(ccc3c4cc(OC)c(OC)cc4c[n+](C)c23)cc1O,-8.8,.,75.0*,31.8,.,12.2
CN1/C(=C\C=C2C(=O)NC(=O)NC2=O)C(C)(C)c2ccccc21,-13.2,9.2,-0.6,6.9,.,-4.6
COC(=O)[C@H]1[C@H](CO)[C@H]2Cn3c(ccc(-c4ccc(F)cc4)c3=O)[C@@H]1N2Cc1ccccc1,.,.,-2.2,-6.8,-0.1,.
CCOC(=O)c1nc2ccccc2c(=O)n1-c1ccc(C)cc1C,-5.9,4.8,-1.9,.,0.4,.
Cc1cccc(N=Nc2ccc(N(C)C)cc2)c1,-57.2,56.0,-167.2,.,1.6,49.3*
CCC1CN2CCc3cc(OC)c(OC)cc3C2CC1CC1NCCc2c1[nH]c1ccc(O)cc21 (configuration not stated),97.1*,.,101.0*,28.5,.,-9.5
N#Cc1cccc(-c2ccc([C@H]3[C@H]4CN(C(=O)Cc5ccccc5)CCCCN4[C@H]3CO)cc2)c1,.,.,30.3,4.8,.,.
Oc1ccccc1-[n+]1c(-c2ccccc2)cc(-c2ccccc2)cc1-c1ccccc1,12.4,-11.4,77.8*,20.9,-13.7,-2.7
CN(C)c1ccc(/C=C/[N+](=O)[O-])cc1,5.6,-3.9,-13.4,-1.2,.,2.0
[O-]c1ccccc1-[n+]1c(-c2ccccc2)cc(-c2ccccc2)cc1-c1ccccc1,47.5,-42.2,90.4*,38.5,-37.4,24.1
C#CCOc1cc(C2C3=C(COC3=O)Nc3cc4c(cc32)OCO4)ccc1OC (configuration not stated),34.0,-30.7,?,62.6*,.,.
COc1ccc(Cc2nccc3cc(OC)c(OC)cc23)cc1OC,27.6,-25.4,19.7,-3.8,-6.9,-3.7
Cc1cccc(N2C(=O)NC(=O)/C(=C\C=C\c3ccco3)C2=O)c1,98.2*,-97.9,7.8,67.4*,.,8.5
COc1cc(C2c3cc4c(c(O)c3CC3COC(=O)C32)OCO4)cc(OC)c1OC (configuration not stated),41.4,.,87.7*,43.6,.,-20.2
COC(=O)C1=C(c2ccc(F)cc2OCc2ccccc2)C[C@@H]2CC[C@H]1N2C(=O)NC1Cc2ccccc2C1,17.2,-17.8,88.6*,10.3,6.6,-8.4
CN(C)CC(C(=O)Cc1ccccc1)c1ccccc1 (configuration not stated),41.1,-38.1,103.6*,25.3,0.4,-9.8
SMILES,MITF TRPM1 inh,MITF TRPM1 HTS,PAX8 inh HTS,EWS-Fli block,esBAF inh,Wnt act
Cc1cccc(S(=O)(=O)N2[C@@H]3Cn4c(ccc(-c5ccncc5)c4=O)[C@H]2[C@@H](C(=O)O)[C@@H]3CO)c1,.,.,0.8,-4.4,-2.4,.
CCOC(=O)c1cc2c(cn1)[nH]c1ccccc12,-49.8,49.1,-89.3,2.7,50.1*,9.3
NC(=O)c1c(Br)n(C2OC(CO)C(O)C2O)c2ncnc(N)c12 (configuration not stated),50.9,.,85.5*,32.2,.,-18.8
COC(=O)[C@H]1[C@H](CO)[C@H]2Cn3c(ccc(-c4ccncc4)c3=O)[C@@H]1N2CCc1ccccc1,.,.,.,-70.1,0.3,.
Cn1cc(/C=C2\C(=O)NC(=O)N(c3ccccc3)C2=O)c2ccccc21,-16.5,14.1,7.8,5.6,-11.9,0.2
Fc1ccc(N2Cc3ccccc3-n3nncc3C2)cc1,.,.,19.4,1.6,6.1,-1.6
Clc1ccc(COC(Cn2ccnc2)c2ccc(Cl)cc2Cl)cc1 (configuration not stated),13.8,-8.8,3.9,11.6,-12.1,-3.9
O=C(Cc1cccnc1)N1CCCCN2[C@H](CO)[C@@H](c3ccc(C#CC4CC4)cc3)[C@H]2C1,.,.,16.6,-7.4,.,.
O=c1[nH]c2ccccc2n1C1CCN(C(CCc2ccccc2)c2nnnn2Cc2ccccc2)CC1 (configuration not stated),.,.,108.4*,23.6,-9.0,-3.1
CSCCC(c1nnnn1Cc1ccccc1)N1CCC(n2c(=O)[nH]c3ccccc32)CC1 (configuration not stated),.,.,96.6*,36.0,-17.4,-3.1
Nc1ccccc1-[n+]1c(-c2ccccc2)cc(-c2ccccc2)cc1-c1ccccc1,15.5,-11.3,?,10.4,5.7,3.0
C/C(=C\c1ccc(N(C)C)cc1)[N+](=O)[O-],79.6*,-79.4,.,52.0*,7.8,-2.3
COc1ccc(NC2=NC(C)(C)CS2)cc1,-96.0,94.6*,-116.1,-82.4,28.2,6.5
Cn1c(O)c(C2=NNC(c3ccc(Cl)cc3)C2)c(=O)n(C)c1=O (configuration not stated),6.6,.,23.6,-7.6,.,-0.6
Cc1ccc(OC(=O)N(C)C[C@H]2OCc3ccccc3-c3c(n(C)c4ccccc34)C(=O)N([C@H](C)CO)C[C@H]2C)cc1,.,.,51.5,.,.,.
Cc1ccc(N2C(=O)NC(=O)/C(=C\C=C\c3ccco3)C2=O)cc1C,89.9*,-90.4,31.2,71.7*,.,6.2
O=C(Cc1ccccn1)N1CC2(C1)[C@H](c1ccccc1)[C@@H](CO)N2Cc1ccccn1,.,.,7.6,0.6,.,.
C[C@@H]([C@@H](O)c1ccccc1)N(C)C(=O)Cc1ccccc1,3.7,-2.7,-4.3,-10.9,-10.3,0.4
O=C1NC(=O)C(=Cc2ccc(-c3ccc(Cl)cc3)o2)C(=O)N1,67.7*,-64.3,.,.,9.0,.
c1cc(-c2ccc(C3[C@H]4CNC[C@@H]3N4CC3CC3)cc2)ccn1 (some centres not stated),.,.,-19.8,-2.8,.,.
O=C(Cc1ccncc1)N1CCCCN2[C@H](C1)[C@H](c1ccc(C#CC3(O)CCCC3)cc1)[C@@H]2CO,.,.,-9.9,.,.,.
